The values below come from PubChem BioAssay (NCATS).

Structures are written as SMILES. Results filed as inconclusive are left out. The source made the active and inactive calls. Calls come from the whole dose curve; as a rule, active = well fitted inhibition curve with a large enough effect; inconclusive = small, poorly fitted or top-dose-only effect; inactive = flat fitted curve, though single readings scatter.
% is set by controls: 0 for no effect and ±100 for the full control effect; potency is the fitted concentration of half-maximal effect.

The target of the test is Dual specificity protein kinase CLK4 (Homo sapiens) (UniProt Q9HAZ1). Put plainly: qHTS Assay for Inhibitors of CDC-like Kinase 4 (ADP-Glo Assay) (AID 1771). Note: nearly all actives have a fitted effect of over 70% in size. The note with it: recombinant CLK4, ADP-Glo luminescence; series mostly up to 80 µM; activity change, negative = inhibition: at the top concentration. The protocol: NIH Molecular Libraries Probe Production Centers Network [MLPCN] NIH Chemical Genomics Center [NCGC] MLPCN Grant: 1R03MH084827-01 Assay Submitter (PI): Tom Misteli NCGC Assay Overview: Clk4 (Invitrogen, cat# PV3839) was assayed using ATP and the RS repeat peptide (AnaSpec cat # 61722) as substrates. In the assay, the ADP levels were detected using Promega ADP-Glo technology wherein the remaining ATP from the kinase reaction is first depleted with an ATPase reagent followed by a reagent that contains and enzyme which converts the ADP produced to ATP as well as Ultra-Glo luciferase and D-luciferin which generates a bioluminescence signal from the ATP. The positive control for the assay was TG003 (Sigma-Aldrich, cat# 300801-52-9) which has been described as an inhibitor of Clk 4[1].
Dual specificity protein kinase CLK4 (Homo sapiens), sequence (Q9HAZ1 whole entry, looked up): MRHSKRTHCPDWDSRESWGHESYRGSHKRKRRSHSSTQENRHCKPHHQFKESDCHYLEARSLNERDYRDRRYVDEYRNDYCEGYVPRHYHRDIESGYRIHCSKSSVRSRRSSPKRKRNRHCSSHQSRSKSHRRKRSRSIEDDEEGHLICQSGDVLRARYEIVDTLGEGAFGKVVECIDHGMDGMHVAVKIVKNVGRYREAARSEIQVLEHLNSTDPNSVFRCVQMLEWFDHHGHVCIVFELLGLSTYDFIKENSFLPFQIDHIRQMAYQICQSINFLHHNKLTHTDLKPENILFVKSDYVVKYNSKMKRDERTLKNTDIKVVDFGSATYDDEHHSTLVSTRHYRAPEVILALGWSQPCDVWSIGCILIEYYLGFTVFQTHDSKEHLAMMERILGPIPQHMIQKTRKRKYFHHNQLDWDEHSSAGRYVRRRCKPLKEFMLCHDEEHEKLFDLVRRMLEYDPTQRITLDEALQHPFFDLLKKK
NCGC Assay Protocol Summary: Two uL/well of substrate-buffer solution (100 uM RS peptide, 1 uM ATP, 1x ADP-Glo Buffer A, 2 mM MgCl2, 0.5 mM EGTA, 2.5 mM DTT, 0.01% Triton X-100, final concentrations) was dispensed into 1536-well plates (Greiner, solid white, medium binding assay plates) with the Aurora Discovery BioRAPTR Flying Reagent Dispenser (FRD; Beckton-Dickenson). Twenty-three nanoliter of compound and control solutions were transferred to the assay plate using a Kalypsys pin-tool followed by 0.5 uL/well Clk4-buffer solution (25 nM Clk4, 1x ADP-Glo Buffer A, 2 mM MgCl2, 0.5 mM EGTA, 2.5 mM DTT, 0.01% Triton X-100 final concentration) dispensing for a total kinase reaction volume of 2.5 uL/ well. After 1 hr of room-temperature incubation, 2.5 uL ADP-Glo reagent was added and incubated at room temperature for 45 min to stop the kinetic reaction and degrade residual ATP. The ADP product was then converted to ATP by adding 5 uL per well of ADP-Glo Reagent II to yield a total assay volume of 10 uL/ well. Luminescence was detected after 30 min room temperature incubation with the Perkin Elmer Viewlux.
(Quantitative high-throughput screening tests each substance at several concentrations.)
Consider `COc1cccc(-c2ccc3ncnc(N(C)C)c3c2)c1`, for which the Potency is 3.16 µM (active). Consider `COCCn1c(=O)c(-c2cccs2)nc2cnc(OC)nc21`, for which the “activity change, negative = inhibition” value is -22.5% (inactive).

Regarding `COc1cccc(-c2nccc(NCc3ccccc3OC)n2)c1`, the Potency is 14.1 µM (active). Take `FC(F)(F)c1ccccc1-c1cncnc1-n1ccnc1`: the “activity change, negative = inhibition” value was -9.42% (inactive).

For the compound `Cc1cnc(CNc2cc(-c3cccnc3)ncn2)cn1`, the Potency was 31.6 µM (active). As to `COc1ccccc1CNc1ncnc2ccc(-c3ccccc3OC)cc12`, the Potency was 4.47 µM (active).

Regarding `CN1CCN(c2ncc3nc(-c4ccc(F)cc4)c(=O)n(C4CC4)c3n2)CC1`, the “activity change, negative = inhibition” value is -0.945% (inactive). Take `COc1ncc2nc(C)c(=O)n(CCc3ccccc3)c2n1`: the “activity change, negative = inhibition” value was -13.3% (inactive).

On to `NC(=O)c1ccccc1-c1nc(-n2ccnc2)c2ccccc2n1`, for which the “activity change, negative = inhibition” value is -11.6% (inactive). As to `Cc1ccccc1-c1cncnc1N1CCN(C)CC1`, the “activity change, negative = inhibition” value is -20.7% (inactive). `O=c1cnc2cnc(Nc3ccccc3)nc2n1CCc1ccccc1`: the Potency was 0.316 µM (active). For the compound `Clc1ccccc1-c1ccc2ncnc(NC3CCNCC3)c2c1`, the Potency was 22.4 µM (active). As to `CCNc1ncc2nc(-c3ccc(F)cc3)c(=O)n(-c3ccc(OC)cc3)c2n1`, the “activity change, negative = inhibition” value was 0.481% (inactive). In the case of `COc1ccc(CNc2nc(-c3cccc(NS(C)(=O)=O)c3)nc3ccccc23)c(OC)c1`, the “activity change, negative = inhibition” value is -8.48% (inactive). Consider `CNc1nc(-c2cccc(C#N)c2)nc2ccccc12`, for which the Potency was 11.2 µM (active).

For the compound `Cc1noc(C)c1-c1nc(N(C)Cc2ccco2)c2ccccc2n1`, the Potency is 35.5 µM (active).

For the compound `CS(=O)(=O)Nc1cccc(-c2cncnc2Nc2ccccc2)c1`, the Potency is 22.4 µM (active). Regarding `CN1CCN(c2ncncc2-c2ccccc2Cl)CC1`, the “activity change, negative = inhibition” value is -4.15% (inactive). With `COc1ccc(-c2nc3cnc(N(C)C)nc3n(Cc3ccc(F)cc3)c2=O)cc1`, the “activity change, negative = inhibition” value is 1.34% (inactive). Regarding `O=c1c(-c2ccccc2)nc2cnc(N3CCOCC3)nc2n1Cc1cccs1`, the “activity change, negative = inhibition” value is 2.55% (inactive).

On to `COc1cccc(Cn2c(=O)c(-c3cccs3)nc3cnc(N4CCNCC4)nc32)c1`, for which the “activity change, negative = inhibition” value is -6.21% (inactive). Still for that read-out and setting: for `Cc1cccc(CNc2ccnc(-c3ccccc3Cl)n2)c1` the value was -6.03% (inactive). With `Cc1noc(C)c1-c1nc(NC2CC2)c2ccccc2n1`, the Potency was 14.1 µM (active).

Consider `CN(Cc1ccco1)c1ccnc(-c2ccccc2C(F)(F)F)n1`, for which the “activity change, negative = inhibition” value was 7.33% (inactive).

For `COc1ccccc1CCn1c(=O)c(-c2cccc(Cl)c2)nc2cncnc21`, the “activity change, negative = inhibition” value is -1.49% (inactive).

Regarding `COc1cccc(Cn2c(=O)c(-c3ccc(F)cc3)nc3cncnc32)c1`, the “activity change, negative = inhibition” value was -2.63% (inactive).

Consider `COc1ccccc1CNc1ncnc2ccc(-c3ccc4c(c3)OCO4)cc12`, for which the Potency is 0.158 µM (active). With `COCCn1c(=O)c(-c2ccccc2)nc2cnc(N3CCOCC3)nc21`, the “activity change, negative = inhibition” value was 8.82% (inactive). On to `CN(C)C(=O)c1ccc(-c2cncnc2Nc2ccc(F)cc2)cc1`, for which the Potency was 25.1 µM (active). Turning to `COc1cccc(Cn2c(=O)c(-c3ccc(Cl)cc3)nc3cnc(N4CCNCC4)nc32)c1`, the “activity change, negative = inhibition” value is -4.22% (inactive). Consider `COc1ccc(CNc2nc(-c3cccc(C#N)c3)nc3ccccc23)c(OC)c1`, for which the “activity change, negative = inhibition” value is -14% (inactive). For the compound `CN(C)c1ncc2nc(-c3cccc(C#N)c3)c(=O)n(C)c2n1`, the “activity change, negative = inhibition” value is -4.6% (inactive). On to `CN(C)c1ncc2nc(-c3cccs3)c(=O)n(-c3ccccc3)c2n1`, for which the “activity change, negative = inhibition” value is -14.1% (inactive). On to `O=c1c(-c2ccc(F)cc2)nc2cnc(N3CCOCC3)nc2n1C1CC1`, for which the “activity change, negative = inhibition” value is 2.08% (inactive). Take `N#Cc1cccc(-c2nccc(NCc3cccs3)n2)c1`: the Potency is 6.31 µM (active). In the case of `COc1ccc(Oc2ncc3nc(-c4ccc(F)cc4)c(=O)n(Cc4cccs4)c3n2)cc1`, the “activity change, negative = inhibition” value is 8.29% (inactive). As for `c1csc(CNc2ncncc2-c2ccoc2)c1`, the “activity change, negative = inhibition” value was -13.2% (inactive). Consider `CC(=O)NCCNc1ncncc1-c1ccccc1CN(C)C`, for which the “activity change, negative = inhibition” value is -12.1% (inactive). `Cn1c(=O)c(-c2ccc(F)cc2)nc2cnc(Nc3ccccc3)nc21`: the “activity change, negative = inhibition” value is -2.49% (inactive). `COc1ccc(-c2nc3cnc(N4CCOCC4)nc3n(Cc3cccc(OC)c3)c2=O)cc1`: the “activity change, negative = inhibition” value is 1.29% (inactive).
